Source: PubChem
TNAP act mid DEA: human TNAP enzyme activators, primary screen, biochemical, luminescent, intermediate phosphate acceptor level | Alkaline phosphatase, tissue-nonspecific isozyme (Homo sapiens), P05186 | purified TNAP, CDP-star luminescence, 100 mM DEA, 30 min; hits give high values; scale: 0 levamisole-inhibited, 1 vehicle-only enzyme | activation factor at 20 µM | 64,000 tested, under 10 active | AID 813, 2007;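 active = activation factor of at least 2 at 20 µM, relative to controls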
Ec RNAP inh: E. coli RNAP inhibitors, biochemical | E. coli RNA polymerase, fluorescence transcription assay | inhibition, %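 (tested at 10 µM)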 | 62,000 compounds, 0.2% hits | AID 559, 2006; in the data active = inhibition above about 20%;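 note: 0% = enzyme without compound and 100% = no enzyme blank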
HePTP inh: inhibitors of human HePTP phosphatase, primary screen, biochemical, absorbance, leukemia target. 110,000 compounds, 0.64% hits. inhibition, % at 20 µM. recombinant HePTP phosphatase activity, OD absorbance. Tyrosine-protein phosphatase non-receptor type 7 (Homo sapiens), P35236. AID 521, 2006; in the data active = inhibition above about 50%;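 note: plate controls were vehicle for no effect and reference inhibitor for full effect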
Target sequence (P35236 whole entry, looked up): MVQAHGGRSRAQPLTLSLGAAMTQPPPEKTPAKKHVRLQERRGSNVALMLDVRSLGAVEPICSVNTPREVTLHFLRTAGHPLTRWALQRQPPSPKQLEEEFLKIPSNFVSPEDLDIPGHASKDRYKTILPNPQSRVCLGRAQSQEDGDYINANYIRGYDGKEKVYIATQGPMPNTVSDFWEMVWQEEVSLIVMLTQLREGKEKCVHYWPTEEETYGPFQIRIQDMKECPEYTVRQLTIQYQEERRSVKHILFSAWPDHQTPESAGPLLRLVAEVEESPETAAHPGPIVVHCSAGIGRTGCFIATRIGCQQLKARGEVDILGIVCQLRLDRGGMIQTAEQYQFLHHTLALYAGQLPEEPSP
BAP1 inh: inhibitors of BAP1 deubiquitinase, primary screen, biochemical, Ub-AMC fluorescence, kinetic. Ubiquitin carboxyl-terminal hydrolase BAP1 (Homo sapiens), Q92560. recombinant BAP1, Ub-AMC hydrolysis fluorescence kinetic; hits give low values. calls only at 20 µM. 72,000 compounds, 0.48% hits;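 active = activity remaining at or below 50% of control, provided the compound also passes the data quality filters; inactive = the rest, including low values that fail the filters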;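 note: 100% = DMSO wells rate and 0% = substrate alone blank rate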
Cdc25B inh: inhibitors of Cdc25B phosphatase catalytic domain, primary screen, biochemical, OMFP fluorescence. recombinant Cdc25B, OMFP fluorescence Ex485/Em525. inhibition, %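 (compounds tested at 10 µM final in the well)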. 65,000 compounds, 0.1% hits. AID 368, 2006; in the data active = inhibition above about 50%
DUSP1 inh: MKP-1 phosphatase inhibitors, primary screen, biochemical, in vitro | AID 374, 2006 | recombinant MKP-1, OMFP hydrolysis fluorescence | 65,000 compounds, 0.15% hits | inhibition, %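 (compounds tested at a single concentration somewhere between 10 and 100 µM)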 | Dual specificity protein phosphatase 1 (Homo sapiens), P28562;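 active = inhibition above about 50%, limit read from the data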;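 note: 0% = DMSO max control wells and 100% = wells with enzyme stopped by NaOH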
Target sequence (P28562 whole entry, looked up): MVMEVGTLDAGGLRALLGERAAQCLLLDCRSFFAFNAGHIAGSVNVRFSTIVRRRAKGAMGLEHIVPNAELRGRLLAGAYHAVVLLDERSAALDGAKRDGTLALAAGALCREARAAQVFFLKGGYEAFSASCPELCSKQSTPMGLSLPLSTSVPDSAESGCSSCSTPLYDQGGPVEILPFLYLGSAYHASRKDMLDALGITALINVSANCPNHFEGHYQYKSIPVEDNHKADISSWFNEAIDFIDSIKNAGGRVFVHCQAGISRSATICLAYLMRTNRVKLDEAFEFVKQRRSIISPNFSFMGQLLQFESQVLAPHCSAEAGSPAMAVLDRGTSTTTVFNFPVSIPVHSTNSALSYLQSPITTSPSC
Starred values were filed as active, the others as inactive; i = inactive; / = no result shown; + = active, no number. A selection: hits, their analogues and other compounds. The true share with any hit is near 1%.

SMILES	TNAP act mid DEA	Ec RNAP inh	HePTP inh	BAP1 inh	Cdc25B inh	DUSP1 inh
O=C1NN(c2ccc(Cl)cc2)C(=O)/C1=C\c1ccc(-c2cccc(C(=O)O)c2)o1	/	/	102.9*	/	/	/
COc1ccc(-c2c(C)n([O-])c3c([n+]2=O)CCC3)cc1	/	/	104.2*	/	/	/
C/C(=N\N=C1\NC(=O)C(CC(=O)Nc2ccc(C(=O)O)cc2)S1)c1ccc([N+](=O)[O-])cc1 (stereo not drawn)	/	/	93.7*	/	/	/
CCN(CC)CCCNS(=O)(=O)c1ccc(C)cc1	/	/	-15.5	/	/	/
COc1cc(/C=N\N2CCN(Cc3ccc(C)cc3)CC2)cc(Br)c1O	/	/	77.2*	/	/	/
CC1CCN(S(=O)(=O)c2ccc3c(c2)c(=O)c(C(=O)NC2CCCC2)cn3C)CC1	1	-1.2	7.8	i	-0.9	50.4*
COc1ccc(CCN2C(=O)CC(N3CCN(Cc4ccc5c(c4)OCO5)CC3)C2=O)cc1OC (stereo not drawn)	/	/	-9.5	/	/	/
O=C1C(=O)N(Cc2ccccc2)C(c2ccccc2F)/C1=C(/O)c1ccccc1 (stereo not drawn)	/	/	-6.0	/	/	/
CCCn1nnc(NC(=O)c2cc(Br)cc(Br)c2OC)n1	0.9	/	6.8	i	-13.5	50.3*
COc1cccc(C2C(C(=O)Nc3ccccc3)=C(C)N=c3s/c(=C\c4sccc4C)c(=O)n32)c1 (stereo not drawn)	/	/	-26.9	/	/	/
Cc1ccc(N=Cc2cc(Br)ccc2O)cc1F	/	/	5.7	/	/	/
C=CCOc1ccc(/C=C2\SC(=Nc3ccccc3)NC2=O)cc1OC	/	/	63.5*	/	/	/
O=C(O)c1ccc(/C=C2\SC(=O)N(c3ccc(F)cc3)C2=O)cc1	/	/	99.8*	/	/	/
O=C(CSc1nsc(SCC(=O)C2CC2)n1)C1CC1	/	/	8.9	/	/	/
CC(C)C(C(=O)O)N1C(=O)/C(=C/c2ccc(O)cc2)SC1=S (stereo not drawn)	/	/	-9.4	/	/	/
CCCSc1nc2c(cnn2-c2ccccc2)c(=O)[nH]1	1	4.3	-2.6	i	-2.1	3.4
O=C(O)c1ccc2c(c1)N(Cc1ccccc1)C(=O)c1ccccc1S2=O (stereo not drawn)	0.9	6.2	7.8	i	66.0*	2.0
Cc1ccc2ccc(S(=O)(=O)n3nnc4ccccc43)cc2c1	/	/	-2.6	/	/	/
CCOC(=O)c1c(C)sc(Sc2ccc(Cl)cc2[N+](=O)[O-])c1OC	/	/	102.0*	/	/	/
COc1ccc(C2NC(=S)NC(C)=C2C(=O)Nc2ccccc2Cl)cc1 (stereo not drawn)	/	/	6.7	/	/	/
COc1cc(/C=C(/C#N)C(=O)Nc2cccc(Br)c2)cc([N+](=O)[O-])c1O	/	/	103.6*	/	/	/
O=c1[nH]c2cc(Cl)c(Cl)cc2[nH]c1=O	/	/	/	+	/	/
COc1cc(OC)cc(C(=O)N/N=C(\C)CC(=O)Nc2ccc(Br)cc2)c1	/	/	1.5	/	/	/
CC1(C)CC(NC(=O)c2cccc(Cl)c2)CC(C)(C)N1	/	/	102.2*	/	/	/
COc1cc(/C=C(/C#N)C(=O)Nc2cccc(Br)c2)cc(OC)c1O	/	/	-1.3	/	/	/
SMILES	TNAP act mid DEA	Ec RNAP inh	HePTP inh	BAP1 inh	Cdc25B inh	DUSP1 inh
O=C(Nc1ccc(-c2nc3ccccc3[nH]2)cc1)c1cc2ccccc2o1	/	/	101.5*	/	/	/
Cc1cccc(N2C(=O)/C(=C/C=C/c3ccccc3)SC2=S)c1C	/	/	-2.3	/	/	/
O=C(NC(=S)N1CCN(CCN2C(=O)c3cccc4cccc(c34)C2=O)CC1)c1ccc2c(c1)OCO2	/	/	-0.5	/	/	/
CN(C)Cn1c(O)c(N=NC(=O)c2cccnc2)c2ccccc21	/	/	4.3	/	/	/
CC(NC(=O)c1ccc2c(c1)OCO2)C1CCCO1 (stereo not drawn)	0.9	-1.5	8.0	/	-16.1	56.0*
CCOc1ccc(N(CC(=O)NCc2ccc(Cl)cc2)S(=O)(=O)c2ccc(Br)cc2)cc1	/	/	102.8*	/	/	/
CCOC(=O)C1=C(O)/C(=C/c2ccco2)SC1=Nc1ccc([N+](=O)[O-])cc1	/	/	3.4	/	/	/
Nc1nc(-c2cccnc2)nn1C(=O)CCc1ccccc1	/	/	/	i	-5.8	-0.1
CN(C)c1nc(N)nc(CSc2nc3cc(Cl)ccc3o2)n1	0.9	2.5	5.6	/	-6.7	14.0
O=C1NN(c2ccc(F)c(Cl)c2)C(=O)/C1=C\c1ccc(-c2cccc(C(=O)O)c2)o1	/	/	30.4	/	/	/
c1ccc(CSc2nc3ccccc3s2)nc1	/	/	-2.8	/	/	/
CCOc1ccc(N(CC(=O)Nc2c(C)cccc2C)S(C)(=O)=O)cc1	/	/	-4.2	/	/	/
CC1CCN(c2cc(N3CCN(C(=O)c4ccccc4F)CC3)c([N+](=O)[O-])cc2F)CC1	/	/	7.8	/	/	/
Cc1ccc(S(=O)(=O)/N=C2\C=C(n3cnc4ccccc43)C(=O)c3ccccc32)cc1	/	/	85.1*	/	/	/
O=C1NC(=S)NC(=O)C1=Cc1cc(Cl)c(OCc2ccc(C(=O)O)cc2)c(Cl)c1	/	/	103.6*	/	/	/
Cc1cc(/C=N/Nc2ccc([N+](=O)[O-])cn2)c(C)n1-c1ccc(F)cc1	/	/	9.0	/	/	/
O=c1[nH]c2ccccc2c2ccccc12	/	/	/	i	/	/
CC1CN(C2CCN(S(=O)(=O)Cc3ccccc3)CC2)CC(C)O1 (stereo not drawn)	0.9	8.5	1.6	i	-5.3	-7.8
O=C1N=C(N2CCCCC2)S/C1=C\c1ccccc1Cl	/	/	2.2	/	/	/
O=C1NC(=O)N(c2ccccc2)C(=O)/C1=C\c1ccc(-c2cccc(C(=O)O)c2)o1	/	/	15.7	/	/	/
Cc1ccc(C)n1-c1ccc(SCC(=O)O)cc1	/	/	102.7*	/	/	/
O=C1/C(=C\c2cc([N+](=O)[O-])cc(Br)c2O)SC(=S)N1c1cccc(Cl)c1	/	/	100.9*	/	/	/
Cc1c(-c2ccccc2)[n+](=O)c2c(n1[O-])CCCCC2	/	/	-5.2	/	/	/
O=C1CSC(c2cn(-c3ccccc3)nc2-c2ccccc2)N1Cc1ccc(Cl)cc1 (stereo not drawn)	/	/	73.6*	/	/	/
CCOC(=O)CNC(=O)c1ccc(-c2ccccc2)cc1	/	/	-6.3	/	/	/
SMILES	TNAP act mid DEA	Ec RNAP inh	HePTP inh	BAP1 inh	Cdc25B inh	DUSP1 inh
Cc1onc(-c2ccccc2)c1C(=O)N1CCN(c2ccc([N+](=O)[O-])cc2)CC1	/	/	10.8	/	/	/
O=c1[nH]cnc2[nH]ncc12	/	/	/	i	-2.7	74.5*
Cc1ccc(OCC(=O)Oc2ccc(Cl)cc2C)cc1C	/	/	-6.1	/	/	/
O=C(OCCCN1CCCCC1)c1ccc(O)cc1	0.8	11.4	6.3	i	57.3*	-31.8
COC(=O)C1=C(C)NC(=O)/C1=C\c1ccc(Br)cc1	/	/	66.7*	/	/	/
Cc1c(-c2ccc(F)cc2)[n+](=O)c2c(n1[O-])CCC2	/	/	104.2*	/	/	/
O=C(CC1S/C(=N\N=C\c2ccco2)NC1=O)Nc1ccc(C(=O)O)cc1 (stereo not drawn)	/	/	100.7*	/	/	/
CC(C)(C)C1CCc2c(sc(NC(=O)C3CC4CCC3C4)c2C(N)=O)C1 (stereo not drawn)	/	/	97.4*	/	/	/
